Assay [1] concerns the target Tyrosine-protein kinase SYK (Homo sapiens) (UniProt P43405). To be noted: at 10 µM.
In assay [2] the target is T1, Mitogen-activated protein kinase kinase kinase 7 (Homo sapiens) (UniProt O43318).
T1 sequence (whole entry): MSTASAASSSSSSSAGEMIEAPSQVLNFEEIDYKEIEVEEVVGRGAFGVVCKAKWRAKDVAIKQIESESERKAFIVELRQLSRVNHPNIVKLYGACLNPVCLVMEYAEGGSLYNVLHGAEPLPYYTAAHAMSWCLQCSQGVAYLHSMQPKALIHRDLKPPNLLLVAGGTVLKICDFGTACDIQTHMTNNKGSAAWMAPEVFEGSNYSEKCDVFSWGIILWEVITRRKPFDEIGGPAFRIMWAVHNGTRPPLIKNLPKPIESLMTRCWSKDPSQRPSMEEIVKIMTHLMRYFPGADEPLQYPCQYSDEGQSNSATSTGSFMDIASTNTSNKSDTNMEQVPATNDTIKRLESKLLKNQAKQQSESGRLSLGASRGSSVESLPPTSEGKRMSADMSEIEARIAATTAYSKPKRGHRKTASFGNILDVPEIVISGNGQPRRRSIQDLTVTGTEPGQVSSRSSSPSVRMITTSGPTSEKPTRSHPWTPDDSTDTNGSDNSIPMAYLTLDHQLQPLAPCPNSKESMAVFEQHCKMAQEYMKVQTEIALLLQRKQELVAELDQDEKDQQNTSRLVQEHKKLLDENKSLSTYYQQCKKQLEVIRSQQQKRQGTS
To be noted: at 1 µM.

Assay [3] concerns the target T1, Mitogen-activated protein kinase kinase kinase 7 (Homo sapiens). As to conditions: at 10 µM.
The target in assay [4] is T2, Serine/threonine-protein kinase TAO1 (Homo sapiens) (UniProt Q7L7X3).
T2 sequence (whole entry): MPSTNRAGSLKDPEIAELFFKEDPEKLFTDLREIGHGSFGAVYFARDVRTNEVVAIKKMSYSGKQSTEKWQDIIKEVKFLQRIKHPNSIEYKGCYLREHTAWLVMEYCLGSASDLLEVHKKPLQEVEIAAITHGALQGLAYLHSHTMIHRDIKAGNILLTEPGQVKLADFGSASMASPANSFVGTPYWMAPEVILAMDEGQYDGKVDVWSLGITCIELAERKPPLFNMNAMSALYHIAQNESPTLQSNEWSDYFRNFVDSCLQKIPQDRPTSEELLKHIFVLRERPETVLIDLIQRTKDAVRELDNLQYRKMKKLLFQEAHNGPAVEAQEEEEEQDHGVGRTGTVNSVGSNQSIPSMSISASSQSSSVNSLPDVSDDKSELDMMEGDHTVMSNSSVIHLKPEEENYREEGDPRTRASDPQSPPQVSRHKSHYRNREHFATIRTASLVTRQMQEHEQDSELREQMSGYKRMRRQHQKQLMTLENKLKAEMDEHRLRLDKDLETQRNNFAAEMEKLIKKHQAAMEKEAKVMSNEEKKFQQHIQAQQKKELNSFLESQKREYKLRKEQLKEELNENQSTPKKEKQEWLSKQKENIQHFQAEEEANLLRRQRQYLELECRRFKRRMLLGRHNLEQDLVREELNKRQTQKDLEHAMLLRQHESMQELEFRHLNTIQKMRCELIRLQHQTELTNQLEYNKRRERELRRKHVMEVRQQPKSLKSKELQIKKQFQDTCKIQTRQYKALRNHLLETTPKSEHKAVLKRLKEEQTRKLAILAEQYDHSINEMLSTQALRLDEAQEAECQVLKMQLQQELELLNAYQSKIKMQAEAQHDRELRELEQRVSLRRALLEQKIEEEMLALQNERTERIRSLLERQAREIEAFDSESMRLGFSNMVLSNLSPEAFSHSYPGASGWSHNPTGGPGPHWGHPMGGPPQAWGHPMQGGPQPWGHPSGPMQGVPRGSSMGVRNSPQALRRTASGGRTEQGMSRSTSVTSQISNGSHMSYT
To be noted: at 1 µM.

Assay [5] deals with T2, Serine/threonine-protein kinase TAO1 (Homo sapiens). To be noted: at 10 µM.
Assay [6] addresses T3, Serine/threonine-protein kinase TAO2 (Homo sapiens) (UniProt Q9UL54).
T3 sequence (whole entry): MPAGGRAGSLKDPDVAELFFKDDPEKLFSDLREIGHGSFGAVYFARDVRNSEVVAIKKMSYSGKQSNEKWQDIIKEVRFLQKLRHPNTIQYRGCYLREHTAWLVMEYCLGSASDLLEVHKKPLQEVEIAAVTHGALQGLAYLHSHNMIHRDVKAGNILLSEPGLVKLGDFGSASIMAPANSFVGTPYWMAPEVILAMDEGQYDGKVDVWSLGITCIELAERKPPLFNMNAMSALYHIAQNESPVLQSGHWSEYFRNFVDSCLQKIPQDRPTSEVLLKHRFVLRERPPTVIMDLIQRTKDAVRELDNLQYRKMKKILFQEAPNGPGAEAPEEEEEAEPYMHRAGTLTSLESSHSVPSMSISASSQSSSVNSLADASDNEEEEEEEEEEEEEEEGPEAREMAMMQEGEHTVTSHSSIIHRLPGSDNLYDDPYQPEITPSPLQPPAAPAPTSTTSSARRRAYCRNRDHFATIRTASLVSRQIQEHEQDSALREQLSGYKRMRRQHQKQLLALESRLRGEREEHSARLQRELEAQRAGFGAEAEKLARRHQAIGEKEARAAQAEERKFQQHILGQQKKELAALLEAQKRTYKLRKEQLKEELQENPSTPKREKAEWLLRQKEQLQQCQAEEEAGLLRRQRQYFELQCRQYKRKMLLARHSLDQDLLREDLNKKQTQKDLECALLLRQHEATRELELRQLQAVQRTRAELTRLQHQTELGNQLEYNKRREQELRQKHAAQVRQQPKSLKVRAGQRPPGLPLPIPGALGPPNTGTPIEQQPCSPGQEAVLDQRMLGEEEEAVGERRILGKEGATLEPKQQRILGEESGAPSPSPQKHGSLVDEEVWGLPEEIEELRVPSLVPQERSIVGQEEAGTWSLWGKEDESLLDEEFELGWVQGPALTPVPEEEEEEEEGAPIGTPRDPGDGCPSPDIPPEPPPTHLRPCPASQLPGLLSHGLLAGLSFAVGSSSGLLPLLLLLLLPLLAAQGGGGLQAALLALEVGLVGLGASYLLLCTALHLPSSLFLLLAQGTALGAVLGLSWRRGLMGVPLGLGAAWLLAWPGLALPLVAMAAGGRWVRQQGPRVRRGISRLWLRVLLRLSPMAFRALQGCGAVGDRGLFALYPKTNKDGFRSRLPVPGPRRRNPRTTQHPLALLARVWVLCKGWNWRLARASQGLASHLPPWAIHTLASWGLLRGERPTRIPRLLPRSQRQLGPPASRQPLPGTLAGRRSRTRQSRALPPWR
As to conditions: at 1 µM.

Assay [7] concerns the target T3, Serine/threonine-protein kinase TAO2 (Homo sapiens). As to conditions: at 10 µM.
Assay [8] has as its target T4, Serine/threonine-protein kinase TAO3 (Homo sapiens) (UniProt Q9H2K8).
T4 sequence (whole entry): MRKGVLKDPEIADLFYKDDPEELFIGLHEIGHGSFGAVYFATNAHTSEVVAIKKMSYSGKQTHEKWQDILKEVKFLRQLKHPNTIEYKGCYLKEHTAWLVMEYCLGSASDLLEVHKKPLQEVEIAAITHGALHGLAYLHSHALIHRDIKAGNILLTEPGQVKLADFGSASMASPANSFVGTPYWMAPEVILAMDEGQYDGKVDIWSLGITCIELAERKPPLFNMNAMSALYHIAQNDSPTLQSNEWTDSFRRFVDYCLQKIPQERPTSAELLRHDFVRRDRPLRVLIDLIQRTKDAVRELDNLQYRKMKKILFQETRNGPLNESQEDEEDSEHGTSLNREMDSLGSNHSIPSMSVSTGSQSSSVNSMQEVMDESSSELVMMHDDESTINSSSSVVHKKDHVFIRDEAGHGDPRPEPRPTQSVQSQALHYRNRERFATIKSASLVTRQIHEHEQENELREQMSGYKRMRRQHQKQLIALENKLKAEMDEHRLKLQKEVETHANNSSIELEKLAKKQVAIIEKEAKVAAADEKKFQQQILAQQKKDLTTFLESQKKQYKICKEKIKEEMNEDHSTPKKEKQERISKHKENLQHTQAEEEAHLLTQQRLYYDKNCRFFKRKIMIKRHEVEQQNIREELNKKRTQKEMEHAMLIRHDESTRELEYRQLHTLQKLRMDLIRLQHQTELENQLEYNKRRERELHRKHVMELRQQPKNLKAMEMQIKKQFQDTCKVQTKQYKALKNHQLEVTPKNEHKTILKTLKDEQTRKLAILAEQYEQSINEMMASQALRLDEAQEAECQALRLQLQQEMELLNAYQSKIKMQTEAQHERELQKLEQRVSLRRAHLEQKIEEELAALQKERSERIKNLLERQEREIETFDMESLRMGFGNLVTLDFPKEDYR
To be noted: at 1 µM.

The target in assay [9] is T4, Serine/threonine-protein kinase TAO3 (Homo sapiens). To be noted: at 10 µM.
For assay [10], the target named is T5, Serine/threonine-protein kinase TBK1 (Homo sapiens) (UniProt Q9UHD2).
T5 sequence (whole entry): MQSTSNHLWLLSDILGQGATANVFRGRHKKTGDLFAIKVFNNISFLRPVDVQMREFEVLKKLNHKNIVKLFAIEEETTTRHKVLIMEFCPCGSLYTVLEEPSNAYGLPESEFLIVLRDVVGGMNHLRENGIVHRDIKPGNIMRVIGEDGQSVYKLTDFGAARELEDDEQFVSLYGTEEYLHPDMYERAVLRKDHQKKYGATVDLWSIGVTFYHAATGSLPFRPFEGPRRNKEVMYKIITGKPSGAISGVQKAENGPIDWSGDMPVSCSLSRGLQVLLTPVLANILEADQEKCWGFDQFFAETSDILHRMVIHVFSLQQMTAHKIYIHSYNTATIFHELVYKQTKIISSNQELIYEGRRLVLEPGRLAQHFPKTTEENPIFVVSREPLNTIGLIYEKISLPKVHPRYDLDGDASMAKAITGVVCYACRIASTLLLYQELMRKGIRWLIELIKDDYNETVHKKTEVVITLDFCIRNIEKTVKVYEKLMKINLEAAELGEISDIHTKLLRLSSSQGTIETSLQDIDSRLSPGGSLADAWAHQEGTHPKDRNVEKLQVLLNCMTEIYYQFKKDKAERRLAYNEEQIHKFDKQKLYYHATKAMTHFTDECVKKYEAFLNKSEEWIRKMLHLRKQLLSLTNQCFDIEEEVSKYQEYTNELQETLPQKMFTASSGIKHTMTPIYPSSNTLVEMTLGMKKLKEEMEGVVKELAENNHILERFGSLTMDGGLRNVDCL
To be noted: at 1 µM.

Each structure is given as a SMILES string.

Drawing on ChEMBL document CHEMBL2218924, “A broad activity screen in support of a chemogenomic map for kinase signalling research and drug discovery” (Biochem J, 2013), this text covers residual activity for five compounds.

Regarding `CC(C)c1nn(-c2c(Cl)cccc2Cl)c2nc(Cc3ccc(OCCO)cc3)[nH]c(=O)c12`, the residual activity in assay [1] amounted to 96%; in assay [2] it was 97%; in assay [3], 63%; in assay [4] it was 61%; in [5] it was 13%; in [6], 84%. Moreover, the residual activity in assay [7] amounted to 22%; in [8], 55%; in assay [9], 9%; in assay [10], 82%.
For `Nc1nc(Nc2ccc(S(N)(=O)=O)cc2)nn1C(=O)c1c(F)cccc1F`, the residual activity amounted to 11% in assay [1]; 82% in [2]; 34% in [3]; 15% in assay [4]; 4% in assay [5]; 6% in [6]. Further, the residual activity in assay [7] was determined as 2%; in assay [8] it was 18%; in assay [9] it was 4%; in [10], 72%.
As for `CC(C)(C)n1nc(Cc2cccc3ccccc23)c2c(N)ncnc21`, the residual activity came to 71% in assay [1]; 86% in [2]; 78% in assay [3]; 87% in [4]; 50% in assay [5]; 90% in [6]. In addition, the residual activity amounted to 42% in [7], 92% in assay [8], 41% in assay [9] and 78% in assay [10].
Regarding `COc1ccc2c(c1)c(C1=C(c3c[nH]c4ccccc34)C(=O)NC1=O)cn2CCCN(C)C`, the residual activity in [1] came to 69%; in [2] it was 82%; in [3], 53%; in [5], 33%; in assay [7], 28%; in [8] it was 82%. In addition, the residual activity stood at 37% in assay [9] and 59% in assay [10].
In the case of `O=C(O)/C=C/c1cc(Br)c(Br)c(Br)c1Br`, the residual activity is 84% in assay [1]; 107% in assay [2]; 95% in assay [3]; 77% in [4]; 29% in assay [5]; 84% in [6]. In addition, the residual activity in assay [7] worked out at 68%; in [8], 81%; in assay [9] it was 26%; in assay [10] it was 69%.
